Compounds with a hit are over-represented: about 7.2% of the library has one in this group of screens.
Luciferase inh: inhibitors of firefly (Photinus pyralis) luciferase. P08659. purified P. pyralis luciferase, luminescence, biochemical. Potency, µM (series often up to 115 µM), hits mostly inhibitors. actives 2.5% (n = 76,000); note: nearly all actives have a fitted effect of over 65% in size
Target sequence (P08659 whole entry, looked up): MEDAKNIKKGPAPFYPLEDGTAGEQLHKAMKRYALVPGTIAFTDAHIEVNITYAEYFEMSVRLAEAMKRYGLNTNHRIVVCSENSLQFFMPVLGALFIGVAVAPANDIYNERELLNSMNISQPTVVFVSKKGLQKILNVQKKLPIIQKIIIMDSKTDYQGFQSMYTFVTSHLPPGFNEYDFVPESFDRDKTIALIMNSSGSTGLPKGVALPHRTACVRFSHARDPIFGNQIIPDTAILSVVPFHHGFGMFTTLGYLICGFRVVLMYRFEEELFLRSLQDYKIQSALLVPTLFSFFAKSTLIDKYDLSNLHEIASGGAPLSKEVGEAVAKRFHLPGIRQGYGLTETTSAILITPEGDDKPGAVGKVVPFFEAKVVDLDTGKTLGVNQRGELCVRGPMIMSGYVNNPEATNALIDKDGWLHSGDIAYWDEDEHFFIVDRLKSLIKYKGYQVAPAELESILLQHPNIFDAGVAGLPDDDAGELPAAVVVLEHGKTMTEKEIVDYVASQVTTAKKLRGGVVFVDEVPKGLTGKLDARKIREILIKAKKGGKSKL
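Luminescence read by CCD imager after adding enzyme (10nM final) to wells holding compound, titrated in qHTS. Substrates 10uM each D-luciferin and ATP; buffer 50mM Tris acetate pH 7.5, 10mM Mg acetate, Tween-20, BSA.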
SNCA viab count: cell viability loss counter-screen | actives 0.12% (n = 150,000) | HEK-293-SNCA-luc viability, GF-AFC fluorescence, 24 h | Potency, µM (series often up to 57.1 µM), without a hit: at the highest dose activity change, negative = cytotoxicity, actives largely listed as cytotoxic;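 note: 0% = DMSO-treated cells and -100% = medium-only wells without cells; nearly all actives have a fitted effect of over 30% in size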
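Cytotoxicity counterscreen: after 24 h compound treatment of genome-edited SNCA-luciferase HEK-293 cells, live-cell protease substrate GF-AFC read by fluorescence after 30 min; activity scaled between DMSO (0%) and medium-only (-100%), curves Hill-fitted.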
3T3 cytotox: cytotoxic compounds in NIH 3T3 cells. actives 4.3% (n = 94,000). NIH 3T3 viability, CellTiter-Glo ATP luminescence, 48-72 h. Potency, µM (doses to about 96.7 µM), without a hit: at the top dose activity change, negative = cytotoxicity, hits mostly inhibitors; note: nearly all actives have a fitted effect of over 55% in size
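Luminescent ATP readout (CellTiter-Glo, 10 min RT) after 48 or 72 hr compound exposure of NIH 3T3 cells seeded at 400 cells/well in 1536-well format; quantitative HTS.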
NPR1 antag: human Npr1 receptor antagonism; Potency, µM (highest dose often 46.3 µM), for the others: at the top dose activity change, negative = inhibition, hits mostly inhibitors; HEK293 hNpr1 GloSensor cGMP, ANP-stimulated luminescence; actives 1.6% (n = 76,000); P16066; AID 1347048; calls by dose curve; note: nearly all actives have a fitted effect of over 60% in size
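HEK293 cells stably expressing human Npr1 and cGMP GloSensor pGS-40F, loaded 2 h with 2% GloSensor reagent, given compound 30 min at room temperature. Luminescence read before and 20 min after 0.1 nM hNppA.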
HEK293 tox: HEK 293 cell cytotoxicity | HEK 293 viability, ATP luminescence (CellTiter-Glo), 48-72 h | Potency, µM (doses to about 115 µM), inactives show at the top dose activity change, negative = cytotoxicity, actives largely listed as inhibitors | actives 6.6% (n = 94,000); note: nearly all actives have a fitted effect of over 60% in size
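HEK 293 cells at 250 cells/well were exposed to compounds by pintool transfer for 48 or 72 hr at 37 degree Celsius, 5% CO2. Viability was read as ATP-coupled luminescence with CellTiter-Glo after 10 min at room temperature.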
SNCA expr inhib: SNCA gene expression inhibition; HEK-293 SNCA-luciferase knock-in, luminescence, 24 h; Potency, µM (series often up to 57.2 µM), for inactives: top-dose activity change, negative = inhibition, usual class: inhibitors; actives 0.17% (n = 140,000); AID 1671194;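 note: plate controls were DMSO cells for no effect and cell-free wells for full effect; nearly all actives have a fitted effect of over 45% in size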
An asterisk follows results filed as active; i = inactive; ? = inconclusive; / = no result shown; [ ] = remark or other dose. Unless noted, calls come from the whole dose curve; as a rule, active = well fitted curve in the direction sought with a large enough effect; inconclusive = small, poorly fitted or top-dose-only effect, or another doubt; inactive = no such curve, though single readings can be large; an effect the other way counts as inactive or inconclusive. Unless noted, % is set by controls: 0 for no effect and ±100 for the full control effect; potency is the fitted concentration of half-maximal effect.

SMILES | Luciferase inh | SNCA viab count | 3T3 cytotox | NPR1 antag | HEK293 tox | SNCA expr inhib
CCN1CCN(C(=O)CC2CCCN(c3cnn(CCOC)c(=O)c3)C2)CC1 (configuration not stated) | i | 5.8% | -3.3% | 6.5% | 0.9% | 14.7%
COc1cccc(F)c1-c1ccc2c(n1)c(=O)ncn2Cc1ccccc1 | i | -7.1%[87.6 µM] | ? | -0.9%[70.6 µM] | 1.5%[172 µM] | 1.5%[87.6 µM]
Cc1ccc(-c2noc([C@@H]3Cc4nc[nH]c4CN3Cc3ccc(N(C)C)cc3)n2)cc1 | ? | -15.3%[87.6 µM] | 100µM* | ? | 89.1µM* | ?
COc1ccccc1NC(=O)CC1CCCN(c2cn[nH]c(=O)c2)C1 (configuration not stated) | i | 7.0% | -5.0% | 6.0% | 4.1% | -9.7%
c1cncc(-c2cnc3n[nH]c(-c4ccc5c(c4)OCO5)c3n2)c1 | i | ? | ? | -18.4%[70.6 µM] | 28.2µM* | ?
CCc1cccc(NC(=O)Cn2c(Nc3cc(C)cc(C)c3)nc(C)cc2=O)c1 | i | -17.1% | -13.7% | -1.6% | 39.8µM* | 12.8%
O=C(N[C@H]1CCN2C(=O)c3cc(-c4ccsc4)ccc3NC(=O)[C@H]12)c1cccs1 | i | -20.9%[87.6 µM] | ? | -17.0%[70.6 µM] | ? | -7.4%[87.6 µM]
C=CC(=O)N1CC(N2CCN(C(=O)CNc3cc(C4CC4)c(Cl)cc3O)CC2)C1 | / | 39.2% | / | / | / | /
O=C(c1ccc(-c2ccccc2)cc1)N1C[C@@H]2C[C@H](C1)c1ccc(NS(=O)(=O)c3cccc(F)c3)c(=O)n1C2 | ? | -18.1% | ? | -5.8% | 50.1µM* | -8.8%
CC(=O)c1cccc(NC(=O)O[C@@H]2CO[C@H]3[C@@H]2OC[C@@H]3Nc2nccc(C3CCCC3)n2)c1 | i | 5.5% | -28.6% | -24.1% | ? | -8.0%
Cc1ccc(NC(=O)N2C[C@H](c3nc(-c4cccnc4)no3)[C@@H](C)C2)cc1 | ? | 2.4% | -13.8% | 1.7% | ? | 26.9%
Cc1ccc([S+](=O)([O-])NC2CCN(c3nccc(Nc4ccccc4F)n3)CC2)cc1 | / | 9.5%[12.5 µM] | 39.8µM* | / | 28.2µM* | 3.5%
Cc1ccc(Nc2ccnc(N3CCCC3C(=O)NCC(F)F)n2)cc1 (configuration not stated) | / | -9.8%[12.5 µM] | ? | / | 39.8µM* | -9.6%
Cc1noc2c(-c3cccc(CO)c3)cc(-c3ccc(F)cc3)nc12 | i | -4.3%[87.6 µM] | ? | 2.5%[70.6 µM] | 70.8µM* | -7.7%[87.6 µM]
Cc1cc(C)cc(-c2ccc(CN3CCCC(NC(=O)C4CCCC4)C3)cc2)c1 (configuration not stated) | / | 7.6%[12.5 µM] | -19.2% | / | -15.5% | -28.4%
O=C(NCc1ccc(-c2cnc3c(Oc4ccccc4)nccn23)cc1)c1cccc(O)c1 | i | -4.4%[87.6 µM] | ? | ? | ? | -4.2%[87.6 µM]
O=C(Nc1cnc(-c2ccccc2)nc1)c1ccc(F)c(F)c1 | i | 7.8% | i | 3.0% | 10.0% | 14.5%
O=C(NCc1ccc(F)cc1)c1cc(-c2cccs2)c2cccn2n1 | / | -13.4% | ? | / | ? | -20.8%
Cn1nc(C2CCN(C(=O)c3ccc4ccccc4n3)CC2)c2c1CCOC2 | i | -8.1% | 4.8% | 6.7% | 0.5% | -9.4%
CCn1c(CC2CCN(S(=O)(=O)c3cccc(C)c3)CC2)nn(C)c1=O | i | -20.9% | -18.8% | 7.1% | -18.9% | -5.5%
CC(C)NC(=O)CCC1CCN(C(=O)c2ccccc2F)CC1 | 39.8µM* | 7.3% | i | 0.2% | 2.3% | 132.0%
C[S+](=O)([O-])c1ccc(-c2cc(C(=O)N3CCCC3)nn3cccc23)cc1 | / | -12.7% | ? | / | ? | 13.5%
Cc1nn(-c2ccccc2)c2c1C(C1CC1)N(CC1CN(C(=O)NC(C)C)C1)C2=O (configuration not stated) | / | / | -28.5% | / | ? | /
Cc1ccc(C(=O)N(CCCN)C(c2nc3cc(Cl)ccc3c(=O)n2Cc2ccccc2)C(C)C)cc1 (configuration not stated) | / | 29.9µM* | / | / | / | /
COc1ccccc1-c1cccc(CN2CCCC(C(=O)NCCc3ccc(F)cc3)C2)c1 (configuration not stated) | / | -20.4% | 31.6µM* | / | ? | ?
SMILES | Luciferase inh | SNCA viab count | 3T3 cytotox | NPR1 antag | HEK293 tox | SNCA expr inhib
CN(Cc1cccnc1)C1CN(C(=O)c2cnn(C)c2)C1 | 28.2µM* | -0.5% | 4.5% | -3.7% | 0.3% | 168.7%
Cc1ccc(-c2cc3c(=O)n(CCNC(=O)Cc4ccccc4Cl)ccn3n2)c(C)c1 | 2.51µM* | 0.7% | -20.6% | -25.0% | -25.9% | 1.1%
Cc1nc(C2CC23CCN(S(C)(=O)=O)CC3)no1 (configuration not stated) | / | 4.6% | ? | / | -2.6% | 12.2%
Cc1nc(-c2cccc(Cl)c2)n(CC(=O)Nc2ccccc2F)c(=O)c1CCO | i | -15.2% | ? | -14.9% | 44.7µM* | 0.3%
CCOc1ccc(C(=O)NC2CCN(c3cc(-c4ccccc4)[nH]n3)CC2)cc1OCC | i | -0.6% | -16.0% | -5.2% | ? | -25.2%
Cn1ncc2c(NCc3noc(-c4cccs4)n3)nc(C(C)(C)C)nc21 | i | -5.3% | ? | ? | ? | -9.0%
O=C(Nc1cccc(Cl)c1)c1ccc2oc(-c3ccncc3)nc2c1 | / | 6.3% | -23.3% | / | ? | 23.8%
COc1ccc(Nc2ccnc(N3CCC(NC(=O)Nc4ccccc4)CC3)n2)cc1 | / | 1.8%[12.5 µM] | ? | / | ? | -1.0%
O=C(NCCOc1ccccc1)c1nc2c(o1)CCN(Cc1cccs1)CC2 | ? | 0.7%[87.6 µM] | ? | 2.6%[70.6 µM] | ? | 9.4%[87.6 µM]
CCn1ccc2sc(C)c(C(=O)NCc3cccc(Cl)c3)c2c1=O | i | 9.3% | i | -13.1% | -28.0% | -17.3%
COc1ccc(CN2CCCC3(Cc4ccccc4CNC3=O)C2)cc1F (configuration not stated) | / | -10.2% | ? | / | -21.3% | 6.0%
O=C(c1cc2n(n1)CC(c1ccc(Cl)cc1)OC2)N1CCCCC1 (configuration not stated) | i | -3.2% | 39.8µM* | -25.0% | ? | -23.8%

From PubChem BioAssay
